Data from PubChem BioAssay (EPA / NIEHS).
Several values for one entry are separate records, joined by “and”; a condition that tells them apart may be missing. Equal entries are not always repeated. Records with an inconclusive call do not appear. The source holds several records for some structures; these can differ, active in one and inactive in another. Activity calls are given as the source filed them. Rule for the calls, unless noted: active = hit-call score of the fitted dose curve at least 0.9, where 1 is the maximum; inactive = score below 0.9.

Experiments:
[1] = read-out: Interleukin-8 (IL8), CXCL8 (gene 3576); assay: BSK_LPS_IL8: BioMAP Diversity Plus: LPS Assay for Interleukin-8 (IL8) Biomarker Activity (AID 2283078); conditions: primary human HUVEC with PBMC; actives raise or lower the signal
How it was run: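 Human umbilical vein endothelial cells co-cultured with PBMC, LPS-stimulated, exposed to compound for 24 h. IL-8 quantified by ELISA; fitted in both directions against DMSO, with SRB total-protein staining of parallel cultures for cytotoxicity.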

[2] = BSK_LPS_SRB: Viability Assessment in the BioMAP Diversity Plus: LPS Assay (AID 2283079); conditions: primary human HUVEC with PBMC;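 note: total protein by sulforhodamine B absorbance as a cytotoxicity measure; measured one day after compound addition; fitted in both directions against DMSO so loss or gain of signal counts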
How it was run: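 Co-culture of human umbilical vein endothelial cells and PBMC, read 24 h after dosing. Total protein by 0.1% SRB staining after 10% TCA fixation, absorbance at 560 nm; bidirectional fit against DMSO.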

[3] = read-out: Interleukin-1 alpha (IL1a), IL1A (gene 3552); assay: BSK_LPS_IL1a: BioMAP Diversity Plus: LPS Assay for Interleukin-1 alpha (IL1a) Biomarker Activity (AID 2283080); conditions: primary human HUVEC with PBMC; actives raise or lower the signal
How it was run: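 Human umbilical vein endothelial cells co-cultured with PBMC and stimulated with LPS; IL-1a measured by ELISA 24 h after dosing. Bidirectional fitting against DMSO; cytotoxicity checked by SRB staining in parallel cultures.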

[4] = read-out: Monocyte Chemoattractant Protein-1 (MCP1), CCL2 (gene 6347); assay: BSK_LPS_MCP1: BioMAP Diversity Plus: LPS Assay for Monocyte Chemoattractant Protein-1 (MCP1) Biomarker Activity (AID 2283081); conditions: primary human HUVEC with PBMC; actives raise or lower the signal
How it was run: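 Human umbilical vein endothelial cells co-cultured with PBMC, LPS-stimulated; secreted MCP-1 measured by ELISA 24 h after compound addition. Bidirectional curve fitting against DMSO baseline; SRB total-protein staining in parallel cultures for cytotoxicity.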

[5] = BSK_LPS_PGE2: BioMAP Diversity Plus: LPS Assay for Prostaglandin E2 (PGE2) Biomarker Activity (AID 2283082); conditions: primary human HUVEC with PBMC; actives raise or lower the signal
How it was run: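 ELISA read-out of PGE2 from human umbilical vein endothelial cells co-cultured with peripheral blood mononuclear cells under LPS, 24 h post-dose. Gain or loss of signal scored relative to DMSO baseline.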

[6] = read-out: Tumor necrosis factor (Homo sapiens) (UniProt P01375); assay: BSK_LPS_TNFa: BioMAP Diversity Plus: LPS Assay for Tumour Necrosis Factor alpha (TNFa) Biomarker Activity (AID 2283085); conditions: primary human HUVEC with PBMC; actives raise or lower the signal;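 for AC50: TNFa protein level quantified by ELISA in the co-culture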
How it was run: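 HUVEC/PBMC co-culture, LPS-stimulated; 24 h post-dose; TNFa by ELISA; gain or loss of signal fitted bidirectionally vs DMSO baseline.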

[7] = read-out: Vascular cell adhesion molecule 1 (VCAM1), VCAM1 (gene 7412); assay: BSK_LPS_VCAM1: BioMAP Diversity Plus: LPS Assay for Vascular cell adhesion molecule 1 (VCAM1) Biomarker Activity (AID 2283086); conditions: primary human HUVEC with PBMC; actives raise or lower the signal
How it was run: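 ELISA read-out of VCAM-1 at 24 h post-dosing in an LPS-driven HUVEC/PBMC primary human co-culture; gain or loss of signal fitted bidirectionally against DMSO baseline. Cytotoxicity tracked in parallel cultures by SRB total-protein staining.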

[8] = read-out: CD38, CD38 (gene 952); assay: BSK_SAg_CD38: BioMAP Diversity Plus: SAg Assay for CD38 Biomarker Activity (AID 2283087); conditions: primary human HUVEC with PBMC; actives raise or lower the signal
How it was run: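 Measures CD38 on a human endothelial/PBMC co-culture driven by SEB and TSST-1, 24 h after compound exposure, using ELISA with fluorescence detection; DMSO defines baseline for bidirectional curve fitting.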

[9] = read-out: CD40, CD40 (gene 958); assay: BSK_SAg_CD40: BioMAP Diversity Plus: SAg Assay for CD40 Biomarker Activity (AID 2283088); conditions: primary human HUVEC with PBMC; actives raise or lower the signal
How it was run: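 HUVEC plus PBMC co-culture, superantigen-activated, with CD40 read by ELISA 24 h after dosing. Curves fitted in both directions against DMSO. Overt cytotoxicity checked by parallel SRB total-protein staining.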

[10] = read-out: Monocyte Chemoattractant Protein-1 (MCP1), CCL2 (gene 6347); assay: BSK_SAg_MCP1: BioMAP Diversity Plus: SAg Assay for Monocyte Chemoattractant Protein-1 (MCP1) Biomarker Activity (AID 2283090); conditions: primary human HUVEC with PBMC; actives raise or lower the signal
How it was run: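 Values derive from bidirectional fitting of ELISA-measured MCP1 against DMSO controls. Readings were taken 24 h after dosing human vascular endothelial cells co-cultured with peripheral blood mononuclear cells under superantigen stimulation.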

[11] = read-out: E-selectin (Homo sapiens) (UniProt P16581); assay: BSK_SAg_Eselectin: BioMAP Diversity Plus: SAg Assay for Eselectin Biomarker Activity (AID 2283091); conditions: primary human HUVEC with PBMC; actives raise or lower the signal
How it was run: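 Human umbilical vein endothelial cells co-cultured with peripheral blood mononuclear cells, SAg system. E-selectin is measured by ELISA 24 h after dosing and fitted bidirectionally against DMSO. Cytotoxicity is checked by SRB staining of parallel cultures.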

[12] = read-out: Monokine induced gamma interferon (MIG), CXCL9 (gene 4283); assay: BSK_SAg_MIG: BioMAP Diversity Plus: SAg Assay for Monokine induced gamma interferon (MIG) Biomarker Activity (AID 2283092); conditions: primary human HUVEC with PBMC; actives raise or lower the signal
How it was run: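 Measures CXCL9 protein by ELISA in a human vascular primary-cell co-culture (umbilical vein endothelium with PBMC) 24 h after chemical addition. Activity is scored up or down from the DMSO control.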

[13] = BSK_SAg_PBMCCytotoxicity: PBMC Cytotoxicity Assessment in the BioMAP Diversity Plus: SAg Assay (AID 2283093); conditions: primary human HUVEC with PBMC;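 note: PBMC superantigen activated with SEB plus TSST-1 one hour after compound addition; PBMC viability measured as Alamar Blue reduction fluorescence at 546/580 nm; fitted both ways against DMSO so a hit may be loss or gain of signal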
How it was run: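 Alamar Blue reduction (6 h, ex/em 546/580 nm) read after 90 h culture of PBMC pre-dosed 1 h then stimulated with SEB plus TSST-1, 20 ng/mL each. Gain or loss of signal fitted relative to DMSO.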

[14] = read-out: Interleukin-8 (IL8), CXCL8 (gene 3576); assay: BSK_SAg_IL8: BioMAP Diversity Plus: SAg Assay for Interleukin-8 (IL8) Biomarker Activity (AID 2283094); conditions: primary human HUVEC with PBMC; actives raise or lower the signal
How it was run: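 HUVEC/PBMC co-culture, 24 h post-dose; IL-8 by ELISA. Gain or loss of signal fitted bidirectionally vs DMSO baseline.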

[15] = BSK_SAg_Proliferation: Cell Proliferation Assessment in the BioMAP Diversity Plus: SAg Assay (AID 2283095); conditions: primary human HUVEC with PBMC;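 note: relative cell number as total protein by SRB absorbance in sub-confluent culture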
How it was run: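 HUVEC/PBMC co-culture, 96-well. TCA-fixed (10%), 0.1% SRB stain, A560 at 96 h. Protein content used as viability readout; bidirectional fitting vs DMSO control.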

[16] = BSK_SAg_SRB: Viability Assessment in the BioMAP Diversity Plus: SAg Assay (AID 2283096); conditions: primary human HUVEC with PBMC;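 note: cells read one day after compound addition; hits may be either gain or loss of signal compared with DMSO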
How it was run: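 SRB absorbance at 560 nm served as the viability read-out. Cells (HUVEC plus peripheral blood mononuclear cells) were TCA-fixed and stained 24 h post-dosing; activity fitted in both directions against DMSO controls.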

[17] = biological target: bovine Estrogen Receptor (ER), ESR1 (gene 407238) (UniProt P49884); assay: NVS_NR_bER: NovaScreen (NVS) Nuclear Receptor Binding Assay for bovine Estrogen Receptor (ER) (AID 2283345; active = hit-call score of the fitted dose curve at least 0.9, where 1 is the maximum;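 note: actives lower the bound radioligand count which means they displace the ER ligand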)
How it was run: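 Scintillation counting of displaced radioligand gave the readout; bovine uterine membrane extract supplied the receptor. Measured 18 h post-dose, normalized to DMSO baseline. Single 25 uM duplicate screen preceded concentration-response follow-up.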

[18] = TOX21_p53_BLA_p2_viability: Viability Assessment in the Tox21 HCT-116 p53 Agonism Beta-lactamase Assay, Phase 2 (AID 2283591; active = hit-call score of the fitted dose curve at least 0.9, where 1 is the maximum;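 note: compound exposure lasted 16 h at 37 °C; actives lower the ATP signal meaning cytotoxicity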)
How it was run: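 Cytotoxicity readout: CellTiter-Glo ATP luminescence, 30 min at room temperature, after the beta-lactamase read. Cells were HCT116 exposed 16 h at 37C to compounds pin-transferred at 217-fold dilution from DMSO stocks.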

[19] = TOX21_p53_BLA_p3_viability: Viability Assessment in the Tox21 HCT-116 p53 Agonism Beta-lactamase Assay, Phase 3 (AID 2283593; active = hit-call score of the fitted dose curve at least 0.9, where 1 is the maximum;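 note: cells exposed to compound for 16 h before reading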)
How it was run: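 Cellular ATP was quantified by CellTiter-Glo luminescence, read after 30 min at room temperature. Beforehand, HCT116 cells (4000/well) received compound 5 h post-seeding, 217-fold diluted from DMSO, then incubated 16 h at 37C.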

[20] = TOX21_p53_BLA_p4_viability: Viability Assessment in the Tox21 HCT-116 p53 Agonism Beta-lactamase Assay, Phase 4 (AID 2283597; active = hit-call score of the fitted dose curve at least 0.9, where 1 is the maximum;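 note: hits lower the luminescence signal meaning cytotoxicity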)
How it was run: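 4000 HCT116 cells per well; 5 h attachment; compounds from DMSO, 217-fold dilution; 16 h at 37C. Then CCF4-AM, 2 h RT, followed by CellTiter-Glo, 30 min RT, luminescence. Decrease = cytotoxicity.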

Measured: AC50

E-selectin (Homo sapiens), sequence (P16581 whole entry, looked up): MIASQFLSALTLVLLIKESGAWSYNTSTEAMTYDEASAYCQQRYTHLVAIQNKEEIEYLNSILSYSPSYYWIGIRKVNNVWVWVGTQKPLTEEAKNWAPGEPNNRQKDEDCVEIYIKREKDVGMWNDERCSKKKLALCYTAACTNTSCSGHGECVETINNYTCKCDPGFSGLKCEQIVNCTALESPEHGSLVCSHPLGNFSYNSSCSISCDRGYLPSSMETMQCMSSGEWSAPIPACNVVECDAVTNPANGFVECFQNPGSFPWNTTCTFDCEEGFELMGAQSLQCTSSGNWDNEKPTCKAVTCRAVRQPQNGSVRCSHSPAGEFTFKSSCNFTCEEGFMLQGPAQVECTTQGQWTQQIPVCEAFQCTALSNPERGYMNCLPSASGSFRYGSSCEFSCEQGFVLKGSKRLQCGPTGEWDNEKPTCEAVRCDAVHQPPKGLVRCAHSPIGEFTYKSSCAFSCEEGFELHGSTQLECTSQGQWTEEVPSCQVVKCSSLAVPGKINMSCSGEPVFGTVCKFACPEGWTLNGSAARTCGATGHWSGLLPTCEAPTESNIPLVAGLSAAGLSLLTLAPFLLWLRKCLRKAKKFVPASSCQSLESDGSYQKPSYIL
Tumor necrosis factor (Homo sapiens), sequence (P01375 whole entry, looked up): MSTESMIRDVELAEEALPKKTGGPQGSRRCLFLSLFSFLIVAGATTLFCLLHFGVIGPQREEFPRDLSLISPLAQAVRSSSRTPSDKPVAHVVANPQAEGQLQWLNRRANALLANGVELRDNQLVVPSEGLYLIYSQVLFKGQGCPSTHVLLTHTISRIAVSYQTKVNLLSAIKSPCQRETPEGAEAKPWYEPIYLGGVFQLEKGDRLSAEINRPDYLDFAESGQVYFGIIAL
bovine Estrogen Receptor (ER), ESR1 (gene 407238), sequence (P49884 whole entry, looked up): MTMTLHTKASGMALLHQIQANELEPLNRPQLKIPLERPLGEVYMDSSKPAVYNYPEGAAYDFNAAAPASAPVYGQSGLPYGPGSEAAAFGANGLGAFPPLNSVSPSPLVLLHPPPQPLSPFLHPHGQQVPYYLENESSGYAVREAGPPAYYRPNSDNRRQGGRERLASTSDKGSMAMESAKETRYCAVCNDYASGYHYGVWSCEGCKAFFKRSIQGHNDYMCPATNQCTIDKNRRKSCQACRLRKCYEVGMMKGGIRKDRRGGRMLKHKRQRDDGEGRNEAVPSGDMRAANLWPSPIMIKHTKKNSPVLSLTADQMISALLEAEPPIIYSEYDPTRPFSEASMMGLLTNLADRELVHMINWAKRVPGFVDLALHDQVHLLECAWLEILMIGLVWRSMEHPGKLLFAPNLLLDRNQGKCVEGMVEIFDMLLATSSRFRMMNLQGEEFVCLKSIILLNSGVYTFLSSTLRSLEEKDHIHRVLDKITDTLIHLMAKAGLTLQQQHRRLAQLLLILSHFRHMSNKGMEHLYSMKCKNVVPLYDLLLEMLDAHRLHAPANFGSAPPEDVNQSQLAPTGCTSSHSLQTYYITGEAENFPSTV

[Cd+2].[Cl-].[Cl-]
inactive: [1] | [2] | [3] | [4] | [5] | [6] | [12] | [16] | [17] | [19] | [20]
active: [1] 28.9 µM | [6] 33 µM | [7] 30 µM and 35.9 µM | [8] 35.3 µM and 15.6 µM | [9] 30.2 µM and 34.7 µM | [10] 33 µM and 34.4 µM | [11] 32.2 µM and 30.2 µM | [13] 20 µM and 30.4 µM | [14] 34.9 µM and 31.4 µM | [15] 14 µM and 13.4 µM | [18] 67.9 µM and 68.1 µM | [19] 69.2 µM | [20] 68.6 µM
